Among all 200,000 compounds or so, about 670 (0.34%) were called active. Cut-off read from the data, not from the text of the source: active = activation above about 22%; inactive = the rest. The list comes from a sample in which actives are over-represented; it also holds similar structures and randomly drawn compounds.
molecular target: Peroxisome proliferator-activated receptor gamma (Homo sapiens) (UniProt P37231); assay: agonists of PPARg-SRC-2 recruitment, primary screen, biochemical, HTS (AID 1032); conditions: PPARgamma LBD-SRC-2 recruitment, at 8 µM, hits give high values;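 note: 0% = vehicle and 100% = reference agonist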
Sequence (P37231 whole entry, looked up, the tested form may be a part): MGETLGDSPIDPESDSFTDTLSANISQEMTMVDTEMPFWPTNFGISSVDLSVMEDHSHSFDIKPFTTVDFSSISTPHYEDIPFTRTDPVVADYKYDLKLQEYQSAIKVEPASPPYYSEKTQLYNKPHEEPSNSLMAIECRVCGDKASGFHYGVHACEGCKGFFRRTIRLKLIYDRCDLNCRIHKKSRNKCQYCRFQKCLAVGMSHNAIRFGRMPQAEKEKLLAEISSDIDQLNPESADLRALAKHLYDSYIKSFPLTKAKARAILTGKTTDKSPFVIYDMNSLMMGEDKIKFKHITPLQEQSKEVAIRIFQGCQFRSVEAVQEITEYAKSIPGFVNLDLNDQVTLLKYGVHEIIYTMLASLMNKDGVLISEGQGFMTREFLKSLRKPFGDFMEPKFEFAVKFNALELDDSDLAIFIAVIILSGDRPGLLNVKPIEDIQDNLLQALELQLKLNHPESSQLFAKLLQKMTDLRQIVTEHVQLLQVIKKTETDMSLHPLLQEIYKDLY

Which activation does the source give for Cc1cccn2c(CN(C)C3CCCc4ccccc43)c(C(=O)N3CCOCC3)nc12 (configuration not stated) here?
Its activation is -1.89% (inactive).

Which activation does the source give for Cc1ccc(-c2nc(C)sc2CC(=O)O)cc1 here?
Its activation is -0.57% (inactive).

Which activation does the source give for O=C(Nc1ccccc1F)c1ccc(Cn2cc(Br)cn2)cc1 here?
The activation was -1.02% (inactive).

For COc1ccc(CSc2nc(N3CCOCC3)c3c(c2C#N)CC(C)(C)OC3)cc1, which activation is on record?
The activation was -5.06% (inactive).

How did the activation turn out when Cc1nc2ccccc2n1CC(=O)N/N=C/c1cccnc1 was run?
Its activation is 2.27% (inactive).

With CCOC(=O)c1[nH]ncc1CN1CCCC(C(=O)c2ccc(OC)cc2C)C1 (configuration not stated) as the compound, how does the activation read?
The activation was -2.32% (inactive).

For COc1cc(/C=C(/NC(=O)c2ccc(Cl)cc2Cl)C(=O)O)cc(OC)c1OC, which activation is on record?
The activation was 11.2% (inactive).

With Cc1nccn1CCC1CCCCN1C(=O)CCc1nnc(-c2ccsc2)o1 (configuration not stated) as the compound, how does the activation read?
The activation was -4.68% (inactive).

CC(=O)c1cccc(CN2CCC(CO)(Cc3ccccc3)CC2)c1 was tested. Which activation did it give?
Its activation is 4.63% (inactive).

How did the activation turn out when CCn1c(SCc2cc(=O)n3ccsc3n2)nc2ccccc21 was run?
Its activation is 2.48% (inactive).

How did the activation turn out when c1ccc(CSc2ncnc3c2sc2nc(N4CCOCC4)c4c(c23)CCCC4)cc1 was run?
The activation was 96% (active).

COC(=O)c1[nH]c2ccccc2c1NC(=O)CN1CCCc2ccccc21 was tested. Which activation did it give?
Its activation is -0.25% (inactive).

With Cc1cc(NC(=O)CSc2nnc(Nc3ccccc3F)s2)no1 as the compound, how does the activation read?
Its activation is 0.38% (inactive).

For CCn1c(=O)cc(SCC(=O)NCc2ccc3c(c2)OCO3)c2ccccc21, which activation is on record?
The activation was 36% (active).

For CCCOc1ccc(C2C(C(=O)c3ccc(C)o3)=C(O)C(=O)N2CCCn2ccnc2)cc1 (configuration not stated), which activation is on record?
Its activation is 22.1% (active).

With CCOC(=O)c1ccc(NC(=S)N2CCCC2)cc1 as the compound, how does the activation read?
The activation was -1% (inactive).

For COc1cc(C2C(C(=O)c3ccc(C)o3)=C(O)C(=O)N2Cc2cccnc2)ccc1O (configuration not stated), which activation is on record?
The activation was -1.47% (inactive).

With NC(=NC(=O)c1ccccc1)N1CCOCC1 as the compound, how does the activation read?
The activation was 11.2% (inactive).

For N#Cc1c(-c2ccc(F)cc2)cc(C2CC2)nc1SCC(=O)c1cccs1, which activation is on record?
Its activation is 1.68% (inactive).

How did the activation turn out when Cc1cccc(NC(=O)Cn2c(=O)n(Cc3ccccc3)c(=O)c3c(C)c(C)sc32)c1 was run?
The activation was 3.34% (inactive).

Which activation does the source give for CCN(CC)CCCNC(=O)CCc1ccccc1 here?
The activation was 9.5% (inactive).

O=C(c1nnc(-c2ccc(Cl)cc2)o1)C1CCCC1 was tested. Which activation did it give?
The activation was 5.05% (inactive).

COc1ccc(-c2nnco2)cc1OC was tested. Which activation did it give?
The activation was -1.39% (inactive).

How did the activation turn out when O=C(Oc1cccc(O)c1)C1CCCCC1 was run?
Its activation is 1.13% (inactive).

With CCN(/N=C/c1ccccc1)c1cc(=O)n(C)c(=O)[nH]1 as the compound, how does the activation read?
The activation was -3.6% (inactive).

How did the activation turn out when O=C(N/N=C/c1ccc2c(c1)OCO2)C(=O)N1CCCC1 was run?
Its activation is -5.72% (inactive).

For CN(C)c1ccc(/C=N/N(Cc2ccccc2)c2ccccc2)cc1, which activation is on record?
The activation was 11.9% (inactive).

For CCc1nnc(NS(=O)(=O)c2ccc(N=Cc3c(C)[nH]n(-c4ccc(C)cc4)c3=O)cc2)s1, which activation is on record?
The activation was 12.6% (inactive).

With CC1=CC=CN2C1=NC(=O)CC2(C)C(=O)N(CC(=O)NC1CCCC1)c1ccccc1C (configuration not stated) as the compound, how does the activation read?
The activation was 1.53% (inactive).

How did the activation turn out when Cc1nc(-c2ccccc2)sc1-c1nc(-c2ccccc2)ncc1S(=O)(=O)c1ccccc1 was run?
Its activation is 30% (active).

For Cc1cccc(OC(=O)c2sc3ncn(C)c(=O)c3c2C)c1, which activation is on record?
Its activation is -5.78% (inactive).

Which activation does the source give for Cc1ccccc1-c1n[nH]c(=S)n1C here?
Its activation is 7.57% (inactive).

How did the activation turn out when COc1cc(C2C(C(=O)c3ccc(C)o3)=C(O)C(=O)N2CCc2ccccc2)ccc1O (configuration not stated) was run?
The activation was 0.21% (inactive).

O=C(OCC1O[C@@H](OC(=O)c2cc(O)c(O)c(O)c2)[C@@H](OC(=O)c2cc(O)c(O)c(O)c2)[C@@H](OC(=O)c2cc(O)c(O)c(O)c2)[C@@H]1OC(=O)c1cc(O)c(O)c(O)c1)c1cc(O)c(O)c(O)c1 (some centres not stated) was tested. Which activation did it give?
The activation was 27.6% (active).

How did the activation turn out when CCN(CCCNC(=O)CSc1cc(=O)n(C)c2cc(Cl)ccc12)Cc1ccccc1 was run?
The activation was 26.1% (active).

Which activation does the source give for Cc1ccc(-c2nc(C)sc2CC(=O)OCC(=O)Nc2c(F)cccc2F)cc1 here?
Its activation is 5.36% (inactive).

O=C(CNS(=O)(=O)c1ccccc1)NCC(=O)OCc1ccccc1F was tested. Which activation did it give?
Its activation is -5.13% (inactive).

For CCOC(=O)C1CCN(C(=O)Cn2cc(C#N)c3ccccc32)CC1, which activation is on record?
Its activation is 3.64% (inactive).

Cc1cc(C)c2nc(N3CCCC3)c(C#N)cc2c1 was tested. Which activation did it give?
The activation was 1.23% (inactive).

With Oc1ccccc1N1CCN(C(=S)NCc2ccccc2)CC1 as the compound, how does the activation read?
Its activation is 6.1% (inactive).

How did the activation turn out when COc1ccc2c(Cl)c(-c3nnco3)sc2c1 was run?
Its activation is 22.3% (active).

With CCOc1ccc(CCNC(=O)CSc2cc(=O)n(C)c3ccc(Cl)cc23)cc1OCC as the compound, how does the activation read?
The activation was 18.7% (inactive).

Which activation does the source give for COC(=O)Cn1cc(C(=O)c2cccs2)c2ccccc21 here?
The activation was 25.2% (active).

How did the activation turn out when O=C(Nc1ccncc1)c1ccccc1[N+](=O)[O-] was run?
The activation was -0.46% (inactive).

For CCOC(=O)/C=c1\s/c(=C\c2ccc(C#N)cc2)c(=O)n1CC(=O)Nc1cccc(C)c1C, which activation is on record?
The activation was 2.46% (inactive).

How did the activation turn out when COc1ccc(OC)c(C(=O)CSc2nnc(-c3cccs3)o2)c1 was run?
The activation was 10.1% (inactive).

Which activation does the source give for CCOC(=O)C1CCN(C(=O)CSc2cc(=O)n(C)c3ccccc23)CC1 here?
Its activation is 56.4% (active).

Which activation does the source give for CC(C)CN1CCNC(=O)C1CC(=O)N(C)CC1CCOCC1 (configuration not stated) here?
Its activation is -4.08% (inactive).

How did the activation turn out when COc1ccc(OCc2n[nH]c(=S)n2N)cc1 was run?
Its activation is 4.69% (inactive).

For O=C(Cn1cc(C(=O)c2cccs2)c2ccccc21)NCc1cccs1, which activation is on record?
Its activation is -4.53% (inactive).

Cc1ccc(S(=O)(=O)c2ccc(Cl)cc2)cc1S(=O)(=O)NC(C(=O)O)C(C)C (configuration not stated) was tested. Which activation did it give?
Its activation is -4.99% (inactive).

Which activation does the source give for Cc1cccc(OCc2nnc(SCC(=O)N3CCN(C(=O)c4ccco4)CC3)n2C)c1C here?
Its activation is 4.26% (inactive).

How did the activation turn out when CCc1ccc(NC(=O)C(C)OC(=O)/C=C/c2cccc([N+](=O)[O-])c2)cc1 (configuration not stated) was run?
The activation was 2.51% (inactive).

How did the activation turn out when Cc1ccc(NC(=S)N(CCCN2CCC(C)CC2)Cc2ccco2)cc1 was run?
Its activation is -0.03% (inactive).

Which activation does the source give for CCn1cc(CNC(=O)c2cc([N+](=O)[O-])c(C)c([N+](=O)[O-])c2)cn1 here?
Its activation is -6.4% (inactive).

For Cc1cc(C(F)(F)F)n2ncc(-c3ccccc3)c2n1, which activation is on record?
The activation was 6.32% (inactive).

Which activation does the source give for COc1ccc(N(CC(=O)NC2CCCC2)C(=O)CS(=O)CC(=O)Nc2ccc3c(c2)OCO3)cc1 (configuration not stated) here?
The activation was -7.54% (inactive).

From PubChem BioAssay AID1032 (The Scripps Research Institute Molecular Screening Center, 2008)
